The source made the active and inactive calls.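 The calls were made as follows: active = normalized viability below 100% at a tested concentration; inactive = the rest.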
test: ovarian cancer cell viability with rucaparib, profiling panel, oncology-focused library, rucaparib conditional (AID 1508598); conditions: patient-derived ovarian cancer cells, CellTiter-Glo viability, 144 h; at 0.0195 µM; OCI-P5x cells; without rucaparib; active compounds read low

| Compound | viability |
| --- | --- |
| CCOC(=O)NCCCC(=O)NCCc1ccccc1 | 94.2% (active) |
| C[C@@]1(c2nc3c(C(N)=O)cccc3[nH]2)CCCN1 | 95.2% (active) |
| Cc1ccc(NC(=O)c2ccc(CN3CCN(C)CC3)cc2)cc1Nc1nc(-c2cccnc2)cs1 | 85.4% (active) |
| C[C@]12CC[C@H]3c4ccc(O)cc4CC[C@H]3[C@@H]1CCC2=O | 96.2% (active) |
| O=C(NCC1(c2nc(-c3ccccc3)cs2)CCOCC1)c1cccc(-c2noc(C(F)(F)F)n2)c1 | 89.1% (active) |

same assay, conditions: patient-derived ovarian cancer cells, CellTiter-Glo viability, 144 h; at 0.0781 µM; OCI-C5x cells; with rucaparib 10 µM; active compounds read low; 100% = cells with rucaparib alone

| Compound | viability |
| --- | --- |
| CCOC(=O)NCCCC(=O)NCCc1ccccc1 | 110% (inactive) |
| C[C@@]1(c2nc3c(C(N)=O)cccc3[nH]2)CCCN1 | 120% (inactive) |
| Cc1ccc(NC(=O)c2ccc(CN3CCN(C)CC3)cc2)cc1Nc1nc(-c2cccnc2)cs1 | 100% (inactive) |
| C[C@]12CC[C@H]3c4ccc(O)cc4CC[C@H]3[C@@H]1CCC2=O | 115% (inactive) |
| O=C(NCC1(c2nc(-c3ccccc3)cs2)CCOCC1)c1cccc(-c2noc(C(F)(F)F)n2)c1 | 109% (inactive) |

same assay, conditions: patient-derived ovarian cancer cells, CellTiter-Glo viability, 144 h; at 0.0781 µM; OCI-C5x cells; without rucaparib; active compounds read low

| Compound | viability |
| --- | --- |
| CCOC(=O)NCCCC(=O)NCCc1ccccc1 | 108% (inactive) |
| C[C@@]1(c2nc3c(C(N)=O)cccc3[nH]2)CCCN1 | 104% (inactive) |
| Cc1ccc(NC(=O)c2ccc(CN3CCN(C)CC3)cc2)cc1Nc1nc(-c2cccnc2)cs1 | 123% (inactive) |
| C[C@]12CC[C@H]3c4ccc(O)cc4CC[C@H]3[C@@H]1CCC2=O | 99.8% (active) |
| O=C(NCC1(c2nc(-c3ccccc3)cs2)CCOCC1)c1cccc(-c2noc(C(F)(F)F)n2)c1 | 106% (inactive) |

same assay, conditions: patient-derived ovarian cancer cells, CellTiter-Glo viability, 144 h; at 0.0781 µM; OCI-P5x cells; with rucaparib 20 µM; active compounds read low; 100% = cells with rucaparib alone

| Compound | viability |
| --- | --- |
| CCOC(=O)NCCCC(=O)NCCc1ccccc1 | 94.7% (active) |
| C[C@@]1(c2nc3c(C(N)=O)cccc3[nH]2)CCCN1 | 91.6% (active) |
| Cc1ccc(NC(=O)c2ccc(CN3CCN(C)CC3)cc2)cc1Nc1nc(-c2cccnc2)cs1 | 97% (active) |
| C[C@]12CC[C@H]3c4ccc(O)cc4CC[C@H]3[C@@H]1CCC2=O | 96.1% (active) |
| O=C(NCC1(c2nc(-c3ccccc3)cs2)CCOCC1)c1cccc(-c2noc(C(F)(F)F)n2)c1 | 94% (active) |

same assay, conditions: patient-derived ovarian cancer cells, CellTiter-Glo viability, 144 h; at 0.0781 µM; OCI-P5x cells; without rucaparib; active compounds read low

| Compound | viability |
| --- | --- |
| CCOC(=O)NCCCC(=O)NCCc1ccccc1 | 99.6% (active) |
| C[C@@]1(c2nc3c(C(N)=O)cccc3[nH]2)CCCN1 | 102% (inactive) |
| Cc1ccc(NC(=O)c2ccc(CN3CCN(C)CC3)cc2)cc1Nc1nc(-c2cccnc2)cs1 | 92.9% (active) |
| C[C@]12CC[C@H]3c4ccc(O)cc4CC[C@H]3[C@@H]1CCC2=O | 66% (active) |
| O=C(NCC1(c2nc(-c3ccccc3)cs2)CCOCC1)c1cccc(-c2noc(C(F)(F)F)n2)c1 | 94.9% (active) |

same assay, conditions: patient-derived ovarian cancer cells, CellTiter-Glo viability, 144 h; at 0.313 µM; OCI-C5x cells; with rucaparib 10 µM; active compounds read low; 100% = cells with rucaparib alone

| Compound | viability |
| --- | --- |
| CCOC(=O)NCCCC(=O)NCCc1ccccc1 | 117% (inactive) |
| C[C@@]1(c2nc3c(C(N)=O)cccc3[nH]2)CCCN1 | 132% (inactive) |
| Cc1ccc(NC(=O)c2ccc(CN3CCN(C)CC3)cc2)cc1Nc1nc(-c2cccnc2)cs1 | 113% (inactive) |
| C[C@]12CC[C@H]3c4ccc(O)cc4CC[C@H]3[C@@H]1CCC2=O | 81.6% (active) |
| O=C(NCC1(c2nc(-c3ccccc3)cs2)CCOCC1)c1cccc(-c2noc(C(F)(F)F)n2)c1 | 132% (inactive) |

same assay, conditions: patient-derived ovarian cancer cells, CellTiter-Glo viability, 144 h; at 0.313 µM; OCI-C5x cells; without rucaparib; active compounds read low

| Compound | viability |
| --- | --- |
| CCOC(=O)NCCCC(=O)NCCc1ccccc1 | 106% (inactive) |
| C[C@@]1(c2nc3c(C(N)=O)cccc3[nH]2)CCCN1 | 102% (inactive) |
| Cc1ccc(NC(=O)c2ccc(CN3CCN(C)CC3)cc2)cc1Nc1nc(-c2cccnc2)cs1 | 124% (inactive) |
| C[C@]12CC[C@H]3c4ccc(O)cc4CC[C@H]3[C@@H]1CCC2=O | 57.7% (active) |
| O=C(NCC1(c2nc(-c3ccccc3)cs2)CCOCC1)c1cccc(-c2noc(C(F)(F)F)n2)c1 | 102% (inactive) |

same assay, conditions: patient-derived ovarian cancer cells, CellTiter-Glo viability, 144 h; at 0.313 µM; OCI-P5x cells; with rucaparib 20 µM; active compounds read low; 100% = cells with rucaparib alone

| Compound | viability |
| --- | --- |
| CCOC(=O)NCCCC(=O)NCCc1ccccc1 | 88.9% (active) |
| C[C@@]1(c2nc3c(C(N)=O)cccc3[nH]2)CCCN1 | 98.3% (active) |
| Cc1ccc(NC(=O)c2ccc(CN3CCN(C)CC3)cc2)cc1Nc1nc(-c2cccnc2)cs1 | 102% (inactive) |
| C[C@]12CC[C@H]3c4ccc(O)cc4CC[C@H]3[C@@H]1CCC2=O | 80.9% (active) |
| O=C(NCC1(c2nc(-c3ccccc3)cs2)CCOCC1)c1cccc(-c2noc(C(F)(F)F)n2)c1 | 95.8% (active) |

same assay, conditions: patient-derived ovarian cancer cells, CellTiter-Glo viability, 144 h; at 0.313 µM; OCI-P5x cells; without rucaparib; active compounds read low

| Compound | viability |
| --- | --- |
| CCOC(=O)NCCCC(=O)NCCc1ccccc1 | 104% (inactive) |
| C[C@@]1(c2nc3c(C(N)=O)cccc3[nH]2)CCCN1 | 91% (active) |
| Cc1ccc(NC(=O)c2ccc(CN3CCN(C)CC3)cc2)cc1Nc1nc(-c2cccnc2)cs1 | 84.1% (active) |
| C[C@]12CC[C@H]3c4ccc(O)cc4CC[C@H]3[C@@H]1CCC2=O | 42.9% (active) |
| O=C(NCC1(c2nc(-c3ccccc3)cs2)CCOCC1)c1cccc(-c2noc(C(F)(F)F)n2)c1 | 90.7% (active) |

same assay, conditions: patient-derived ovarian cancer cells, CellTiter-Glo viability, 144 h; at 1.25 µM; OCI-C5x cells; with rucaparib 10 µM; active compounds read low; 100% = cells with rucaparib alone

| Compound | viability |
| --- | --- |
| CCOC(=O)NCCCC(=O)NCCc1ccccc1 | 118% (inactive) |
| C[C@@]1(c2nc3c(C(N)=O)cccc3[nH]2)CCCN1 | 111% (inactive) |
| Cc1ccc(NC(=O)c2ccc(CN3CCN(C)CC3)cc2)cc1Nc1nc(-c2cccnc2)cs1 | 106% (inactive) |
| C[C@]12CC[C@H]3c4ccc(O)cc4CC[C@H]3[C@@H]1CCC2=O | 78% (active) |
| O=C(NCC1(c2nc(-c3ccccc3)cs2)CCOCC1)c1cccc(-c2noc(C(F)(F)F)n2)c1 | 135% (inactive) |

Reference: PubChem BioAssay
